# Bioassay records as filed in PubChem.
# C8 TRAIL sens: viability loss with TRAIL in NB7+C8 cells, primary screen, TRAIL sensitizer project, cell-based, ATPlite luminescence. inhibition (viability loss, TRAIL sensitization), % at 10 µM. 360,000 compounds, 1% hits. AID 624354, 2012;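 active = compounds causing at least 50% loss of cell viability in the single-dose screen, relative to plate controls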
# PPC-1+TRAIL kill: compounds killing PPC-1 cancer cells with TRAIL present, primary screen, TRAIL potentiator project, ATPLite luminescence, uHTS. 220,000 compounds, 0.41% hits. PPC-1 cells + TRAIL, ATPLite viability luminescence. cell killing (% activity), % at 4 µM or 5 µM;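 active = cell killing above 50% in the first pass at 4 µM, then a duplicate retest at 5 µM averaging 50% or more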;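 also: plate controls were cells with TRAIL plus DMSO for no effect and medium-only wells lacking cells for full effect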
# SENP8 block-1: SENP8 protease inhibitors, primary screen, biochemical, luminescence; AID 2540, 2010; inhibition, % at 10 µM; 330,000 compounds, 1.2% hits; purified SENP8, Z-RLRGG-aminoluciferin cleavage; Sentrin-specific protease 8 (Homo sapiens), Q96LD8; in the data active = inhibition above about 50%
# SENP6 block: SENP6 protease inhibitors, primary screen, biochemical, luminescence, uHTS. inhibition, % at 10 µM. 330,000 compounds, 1.8% hits. Recombinant SENP6 catalytic domain, aminoluciferin luminescence. Sentrin-specific protease 6 (Homo sapiens), Q9GZR1;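 active = inhibition above about 50% at the single tested dose, limit read from the data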;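 also: plate controls were DMSO wells with enzyme for no effect and DMSO wells lacking enzyme for full effect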
# SENP8 block-2: human SENP8 protease inhibitors, primary screen, biochemical, fluorescence, Nedd8 protein substrate, uHTS. Sentrin-specific protease 8 (Homo sapiens), Q96LD8. recombinant SENP8. inhibition, % at 20 µM. 360,000 compounds, 0.64% hits; in the data active = inhibition mostly above about 40%, no sharp cut-off; inactive = mostly below about 27%
# SENP7 block: SENP7 protease inhibitors, primary screen, biochemical, luminescence, uHTS; Sentrin-specific protease 7 (Homo sapiens), Q9BQF6; AID 434973, 2010; recombinant SENP7, Z-RLRGG-aminoluciferin luminescence, 40 min; inhibition, % at 5 µM; 330,000 compounds, 1.5% hits;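 active = inhibition above about 50% at the single test dose, limit read from the data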;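 also: plate controls were DMSO with enzyme for no effect and no enzyme buffer wells for full effect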
# Target sequence (Q9BQF6 706-1050 limits assumed): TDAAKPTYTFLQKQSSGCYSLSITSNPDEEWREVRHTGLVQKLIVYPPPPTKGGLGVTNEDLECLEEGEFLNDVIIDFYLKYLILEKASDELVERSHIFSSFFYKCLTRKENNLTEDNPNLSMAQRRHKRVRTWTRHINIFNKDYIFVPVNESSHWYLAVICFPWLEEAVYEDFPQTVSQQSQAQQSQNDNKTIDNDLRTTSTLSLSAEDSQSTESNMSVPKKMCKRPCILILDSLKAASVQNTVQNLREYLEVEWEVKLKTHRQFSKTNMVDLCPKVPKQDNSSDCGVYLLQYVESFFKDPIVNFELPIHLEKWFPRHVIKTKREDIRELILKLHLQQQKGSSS
# SENP8 inh conf: human SENP8 protease inhibitors, confirmation, biochemical, Nedd8 protein substrate, single concentration; shares compounds with SENP8 block-2; purified SENP8, Nedd8-AMC/pro-Nedd8 cleavage fluorescence, 30 min; inhibition, % at 25 µM; 1,400 compounds, 15% hits; in the data active = inhibition mostly above about 39%, no sharp cut-off; inactive = mostly below about 34%
# * marks the source's active call; other numbers are inactive results; . = no result shown. In the library only some 3% were active in any assay of this set; here they are far more common.
SMILES,C8 TRAIL sens,PPC-1+TRAIL kill,SENP8 block-1,SENP6 block,SENP8 block-2,SENP7 block,SENP8 inh conf
O=C(NCC(=O)N(CC1CCCO1)C(C(=O)NC1CCCC1)c1cccnc1)c1ccco1 (stereo not given),2,11,2,2,42*,-1,14
Cc1ccc(Nc2nc(N)c([N+](=O)[O-])c(N3CCOCC3)n2)cc1C,-2,12,-4,-19,41*,3,15
Cc1ccc(C2NNC(=O)C2NC(=O)c2ccccc2)cc1 (stereo not given),-4,7,1,4,64*,1,8
CC1=NN(c2ccc(C)cc2C)C(=O)C1C(c1cccc(O)c1)C1C(=O)N(c2ccc(C)cc2C)N=C1C (stereo not given),10,10,-3,-5,60*,10,44*
CCN(c1ccccc1)S(=O)(=O)c1ccc(Cl)c(NC(=O)CSc2nnc(C)s2)c1,18,29,4,-6,7,7,.
Cc1ccc2oc(-c3cccc(NC(=O)Cn4cnc5c(=O)n(C)c(=O)n(C)c54)c3)nc2c1,.,29,19,36,.,31,.
Cn1c(=O)c2[nH]c(Cc3cccc4ccccc34)nc2n(C)c1=O,0,.,.,.,10,.,.
CC(=O)Nc1ccc(S(=O)(=O)N[C@@H](C)C(=O)OCc2cc([N+](=O)[O-])cc3c2OCOC3)cc1,2,7,4,12,45*,3,-1
CC(Sc1ccsc1[N+](=O)[O-])C(=O)NCCc1ccc(Cl)cc1 (stereo not given),-2,3,5,8,42*,-1,15
Cc1ccc(C(C#N)c2ccc3c(C(F)(F)F)cc(C(F)(F)F)nc3n2)cc1 (stereo not given),35,20,6,-22,43*,-3,11
Cc1cccc2c1cnn2C(=O)Nc1ccc(Br)cc1F,-2,.,-3,8,14,-4,.
COc1ccc(C(NC(=O)C2CCN(CCOc3ccc(Cl)cc3)CC2)c2cccs2)cc1 (stereo not given),-2,.,.,.,16,.,.
CC(NC(=O)CCc1ccccc1)c1ccc2c(c1)OCO2 (stereo not given),-7,.,-12,-13,9,-14,.
COc1ccccc1-c1nc2ccccc2nc1-c1ccccc1OC,-4,16,4,0,-248,-6,.
O=C1O[C@@H]([C@H](O)CO)C(O)=C1O,-10,.,0,-10,40*,0,26
Cc1cccc(NC(=O)c2cccc(OC(=S)N3CCOCC3)c2)c1,-6,.,22,37,9,28,.
Cc1cc([N+](=O)[O-])nn1CCCC(=O)N1CCN(c2ccccc2)CC1,-4,36,2,7,41*,1,9
Cc1ccc(N2C(=O)Cc3ccccc3C2=O)cc1,-4,.,23,40,69*,17,55*
COc1ccc(Cc2nnc(Nc3ccc4c(c3)OCCO4)[nH]c2=O)cc1,-5,-4,-3,-5,9,-6,.
S=c1nc(-c2ccc(Br)cc2)oc2c1CCCC2,15,23,-22,10,18,17,.
O=C(Nc1cccc(S(=O)(=O)N2CCCCCC2)c1)C1CCN(C(=O)c2ccc(Cl)cc2)CC1,21,.,-4,-2,12,-2,.
O=[N+]([O-])c1cc(F)c2cccnc2c1O,14,6,-3,7,52*,10,93*
CN(C)/N=C/c1ccc([N+](=O)[O-])cc1[N+](=O)[O-],4,16,-5,-23,20,7,.
Cc1cc(OCC(=O)Nc2ccc(Br)cc2)cc2c1C(=O)CC(C)(C)O2,16,12,-8,-8,41*,2,16
CC1CN(CCc2ccccc2)c2nc3c(c(=O)n(C)c(=O)n3C)n2C1 (stereo not given),16,.,-13,-13,9,-12,.
Cc1ccc(/C=c2/sc3n(c2=O)CCCN=3)o1,-11,24,2,2,-4,0,.
